Screening results deposited in PubChem BioAssay by National Center for Advancing Translational Sciences (NCATS).
In the library only some 19% were active in any assay of this set; here they are far more common.
HepG2 viability: qHTS for Inhibitors of TGF-b: Cytotox Counterscreen. HepG2 CAGA-GFP viability, ATP luminescence, 18 h. Potency, µM (titrated, usually from 46.1 µM), hits mostly cytotoxic. hit rate 0.76% among 410,000
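HepG2 CAGA-GFP cells (1000/well, DMEM with 1% FBS) received compound, then TGF-beta at 500 pg/mL final, and were incubated 18 hours at 37 degrees C. Viability was read by CellTiter-Glo luminescence. Media-only wells were set as complete cell-killing and DMSO as no toxicity.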
DT40 TDP1 CPT: qHTS for Inhibitors of human tyrosyl-DNA phosphodiesterase 1 (TDP1): qHTS in cells in presence of CPT. chicken DT40 Tdp1-/-;hTDP1 cells + 20 nM CPT, ATP luminescence, 48 h. Potency, µM (titrated, usually from 46.2 µM), usual class: inhibitors. hit rate 12% among 420,000. AID 686979, 2013; also: nearly all actives have a fitted effect of over 55% in size
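Cell growth measured by CellTiter-Glo luminescence after a minimum 48 h, 37 C compound exposure with 20 nM CPT in Tdp1-knockout DT40 cells stably expressing hTDP1, seeded 400/well; qHTS titration format.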
IL1B secr inh: qHTS for Inhibitors of Inflammasome Signaling: IL-1-beta AlphaLISA Primary Screen; THP-1 LPS/ATP IL-1B secretion, AlphaLISA, 16 h; active compounds read low; activity change, % at 57.5 µM; hit rate 4.7% among 360,000; AID 743279, 2014; in the data active = activity change below about -50%; inconclusive = mostly about -30% to -49%
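Secreted IL-1B measured by AlphaLISA bead assay after 16 h compound exposure of THP-1 cells; compounds (final up to 57.5 uM) added 1 h before LPS (250 ng/mL) and ATP (1.25 mM) stimulation; lower signal means less secretion.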
TDP1 cell noCPT: qHTS for Inhibitors of human tyrosyl-DNA phosphodiesterase 1 (TDP1): qHTS in cells in absence of CPT; DT40 Tdp1-/- hTDP1 cells, no CPT, ATP luminescence, 48 h; Potency, µM (doses to about 46.2 µM), usual class: inhibitors; hit rate 15% among 420,000; AID 686978, 2013; also: nearly all actives have a fitted effect of over 55% in size
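No-CPT arm: Tdp1-/-;hTDP1 DT40 cells (400/well) plus compounds, incubated ≥48 hr at 37 °C. Readout CellTiter-Glo luminescence.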
TDP1 block: qHTS Assay for Inhibitors of Tyrosyl-DNA Phosphodiesterase (TDP1); Tyrosyl-DNA phosphodiesterase 1 (Homo sapiens), Q9NUW8; Potency, µM (top dose mostly 130 µM), usual class: inhibitors; recombinant TDP1, AlphaScreen DNA substrate cleavage; hit rate 0.28% among 350,000; also: nearly all actives have a fitted effect of over 40% in size
Target sequence (Q9NUW8 whole entry, looked up): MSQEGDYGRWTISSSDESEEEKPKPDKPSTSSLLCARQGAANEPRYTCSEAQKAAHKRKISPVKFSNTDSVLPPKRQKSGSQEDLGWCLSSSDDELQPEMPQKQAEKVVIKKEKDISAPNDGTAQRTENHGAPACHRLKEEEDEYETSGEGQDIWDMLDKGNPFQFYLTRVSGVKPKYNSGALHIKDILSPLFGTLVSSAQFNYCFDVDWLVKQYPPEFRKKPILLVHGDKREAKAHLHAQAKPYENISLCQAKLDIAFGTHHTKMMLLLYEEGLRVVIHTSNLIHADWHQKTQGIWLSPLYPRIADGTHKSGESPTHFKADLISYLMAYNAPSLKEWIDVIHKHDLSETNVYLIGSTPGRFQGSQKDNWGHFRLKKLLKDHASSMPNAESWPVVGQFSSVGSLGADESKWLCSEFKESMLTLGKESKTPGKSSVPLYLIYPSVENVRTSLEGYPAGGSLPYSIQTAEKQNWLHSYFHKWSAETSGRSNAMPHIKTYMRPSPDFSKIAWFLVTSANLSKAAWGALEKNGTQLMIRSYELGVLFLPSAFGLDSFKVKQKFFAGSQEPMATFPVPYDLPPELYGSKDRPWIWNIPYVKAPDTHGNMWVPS
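E. coli-derived human Tdp1, 1 nM final. Cpd preinc 15 min RT; substrate 15 nM final, 5 min RT; AS bead mix 10 ug/ml final, 10 min RT. Signal loss = tyrosine-FITC cleavage. No-enzyme wells = max signal.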
TGFb inhibitor: qHTS for Inhibitors of TGF-b | HepG2 CAGA-GFP TGF-b/SMAD3 reporter, GFP fluorescence, 18 h; TGF-beta stimulated, 500 pg/mL final | AID 588855, 2011 | Potency, µM (titrated, usually from 46.1 µM), actives largely listed as inhibitors | hit rate 1.2% among 410,000; also: nearly all actives have a fitted effect of over 65% in size
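GFP signal (ex488/em500-530) from TGF-beta-stimulated HEPG2 CAGA-GFP cells, 500 pg/mL final, 18 h at 37 degrees C in DMEM plus 1% FBS, normalized to unstimulated and DMSO-stimulated controls.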
Of the large screens only hits and unclear results are named; the others gave an inactive call; ! = not active in a repeat. Unless noted, calls follow the shape of the dose curve; as a rule, active = well fitted curve in the direction sought with a large enough effect; inconclusive = small, poorly fitted or top-dose-only effect, or another doubt; inactive = no such curve, though single readings can be large; an effect the other way counts as inactive or inconclusive.

CC1CCCCC1NC(=O)CCn1ccc2cc(S(=O)(=O)N3CCCC3)ccc21 (centres undefined)	DT40 TDP1 CPT inconclusive
CCOC(=O)c1c(C)oc2nc(C)nc(NCC3CCN(Cc4ccccc4C)CC3)c12	none (no result: IL1B secr inh)
COC(=O)c1cc2c(cc1NC(=O)c1cnn(-c3ccc(C)cc3)c1-n1cccc1)OCO2	TGFb inhibitor inconclusive (no result: IL1B secr inh)
O=C1/C(=C/c2ccco2)CCc2ccccc21	IL1B secr inh inconclusive
Cc1ccc(CN2CCC(CNC(=O)c3cnn(-c4ccccc4)c3C3CCN(C(=O)OC(C)(C)C)CC3)CC2)cc1	DT40 TDP1 CPT 15µM, TDP1 cell noCPT 15µM (no result: IL1B secr inh)
Cc1ccc(N2CCN(C(=O)c3cn(C)c4ccc(S(=O)(=O)N(C)C)cc4c3=O)CC2C)cc1 (centres undefined)	none (no result: IL1B secr inh)
COCC(=O)N(CCN(C)C)Cc1cc2cc3c(cc2nc1Cl)OCO3	none
CCSC(=N)N	none
O=C(Nc1ccccc1)N(O)c1ccc(Cl)cc1	DT40 TDP1 CPT 18µM, TDP1 cell noCPT 29µM
c1ccc2c(NC3CCCC3)nnc(NC3CCCC3)c2c1	DT40 TDP1 CPT inconclusive, TDP1 cell noCPT 16µM, TGFb inhibitor inconclusive
CC[C@]12c3[nH]c4cc(-c5ccco5)ccc4c3CCN1C(=O)[C@@H](CC(=O)NC(C)(C)C)C[C@@H]2C(=O)N1CCN(C(=O)c2ccco2)CC1	DT40 TDP1 CPT 23µM, TDP1 cell noCPT 15µM, TGFb inhibitor inconclusive
COCCNC(=O)CCn1c(=O)c2cc(OC)c(OC)cc2n(CC(=O)Nc2ccccc2C)c1=O	none (no result: IL1B secr inh)
Cc1ccccc1CSc1nc2cc(C(=O)NC3CCCC3)ccc2c(=O)n1Cc1ccccc1	none (no result: IL1B secr inh)
CCC(Cc1c(I)cc(I)c(N)c1I)C(=O)O (centres undefined)	TDP1 cell noCPT 9µM!
CCCCC1CC(C)(C(=O)CSc2nc3ccccc3s2)OC1=O (centres undefined)	TDP1 cell noCPT 0.651µM, TGFb inhibitor inconclusive
COc1ccc(C(NC(=O)CN2C(=O)NC3(CCc4ccccc43)C2=O)c2ccc(OC)cc2)cc1 (centres undefined)	DT40 TDP1 CPT inconclusive, IL1B secr inh -63.9, TDP1 cell noCPT inconclusive
O=C(N/N=C/c1ccccn1)c1cc(-c2cccc3ccccc23)n[nH]1	DT40 TDP1 CPT inconclusive
CC(C)Oc1ccc(-c2nc3c(C#N)c[nH]n3c2NC2CCCCC2)cc1	DT40 TDP1 CPT inconclusive, TDP1 cell noCPT 23µM, TGFb inhibitor inconclusive (no result: IL1B secr inh)
O=C(OCC#CCSc1nnc(-c2ccc3ccccc3c2)o1)c1cccs1	none (no result: HepG2 viability, DT40 TDP1 CPT, IL1B secr inh, TDP1 cell noCPT, TGFb inhibitor)
Cc1nc2nc(NCc3ccc(Cl)cc3)[nH]n2c(=O)c1Cc1ccccc1	none (no result: IL1B secr inh)
Cc1ccccc1C(=O)Nc1ccc2c(c1)CCCN2C(=O)c1cccs1	DT40 TDP1 CPT 18.4µM, IL1B secr inh inconclusive, TDP1 cell noCPT inconclusive
Cc1cc(C)c(S(=O)(=O)Nc2ccc(O)cc2)cc1C	DT40 TDP1 CPT inconclusive, TDP1 cell noCPT 21µM
O=C(NCC(=O)N(c1ccc(Cl)cc1)C(C(=O)NC1CCCC1)c1ccncc1)c1ccco1 (centres undefined)	none (no result: TDP1 block)
Cc1nc(Nc2ccccc2)sc1C(=O)c1ccc(F)cc1	DT40 TDP1 CPT inconclusive, TDP1 cell noCPT inconclusive (no result: TDP1 block)
CCC(C)Nc1nc(-c2ccc3c(c2)NC(=O)CO3)cs1 (centres undefined)	DT40 TDP1 CPT 23µM, TDP1 cell noCPT inconclusive, TGFb inhibitor inconclusive
